Assay outcomes deposited in PubChem by National Center for Advancing Translational Sciences (NCATS).
An excerpt weighted towards active compounds, which were near 17% of everything screened.
HT1080-NT tox – qHTS for induction of synthetic lethality in tumor cells producing 2HG: qHTS for the HT-1080-NT fibrosarcoma cell line. HT-1080-NT fibrosarcoma viability, CellTiter-Glo ATP luminescence, 48 h. actives 1.6% (n = 360,000). Potency, µM (doses to about 46.1 µM), inactives show at the highest dose activity, negative = less viability, actives largely listed as cytotoxic;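 note: NT is the 2HG producing partner of a matched IDH1 knockdown line; 0% = DMSO-treated cells and -100% = media-only wells without cells; nearly all actives have a fitted effect of over 55% in size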
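750 cells/well, RPMI + 5% FBS; 2 h settle, compound pin-transfer, 48 h at 37 degrees C. CellTiter-Glo 10 min RT, luminescence. Normalized to DMSO and media-only wells.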
HT1080 IDH1KD tx – qHTS for induction of synthetic lethality in tumor cells producing 2HG: qHTS for the HT-1080-IDH1KD cell line. HT-1080 IDH1 knockdown viability, ATP luminescence, 48 h. Potency, µM (doses to about 46.1 µM), inactives show at the top dose activity, negative = toxicity, most hits filed as cytotoxic. actives 2% (n = 360,000);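 note: 0% = DMSO wells and -100% = cell-free medium wells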
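Knockdown cells (IDH1KD HT-1080) received compounds 2 h after plating at 750 cells/well and were kept 48 h at 37 °C in 5% FBS RPMI. A CellTiter-Glo luminescence read gave % activity for curve fitting.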
TGFb SMAD3 inh – qHTS for Inhibitors of TGF-b | Potency, µM (series often up to 46.1 µM), for inactives: at the highest dose activity, negative = inhibition, actives largely listed as inhibitors | HepG2 CAGA-GFP TGF-b/SMAD3 reporter, GFP fluorescence, 18 h; TGF-beta stimulated, 500 pg/mL final | AID 588855, 2011 | actives 1.2% (n = 410,000); note: % is set by controls: 0 for no effect and ±100 for the full control effect; nearly all actives have a fitted effect of over 65% in size
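Cell-based qHTS in HEPG2 carrying a CAGA-GFP Smad reporter; compounds added before 500 pg/mL final TGF-beta, 18 h incubation at 37 degrees C, GFP fluorescence quantified per cell by imaging cytometry.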
TDP1 cell noCPT – qHTS for Inhibitors of human tyrosyl-DNA phosphodiesterase 1 (TDP1): qHTS in cells in absence of CPT; DT40 Tdp1-/- hTDP1 cells, no CPT, ATP luminescence, 48 h; AID 686978, 2013; Potency, µM (highest dose often 46.2 µM), without a hit: at the highest dose activity change, negative = growth inhibition, most hits filed as inhibitors; actives 15% (n = 420,000); note: % is set by controls: 0 for no effect and ±100 for the full control effect; nearly all actives have a fitted effect of over 55% in size
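Camptothecin absent (DMSO only). Human TDP1-complemented DT40 knockout cells, 400 cells/well, 37 °C for minimum 48 hr; ATP measured via CellTiter-Glo, 30 min dark incubation, luminescence.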
HepG2 tox – qHTS for Inhibitors of TGF-b: Cytotox Counterscreen. HepG2 CAGA-GFP viability, ATP luminescence, 18 h. Potency, µM (doses to about 46.1 µM), for the others: top-dose activity change, negative = cytotoxicity, actives largely listed as cytotoxic. actives 0.76% (n = 410,000). AID 588856, 2011
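HepG2 CAGA-GFP cells (1000/well, DMEM with 1% FBS) received compound, then TGF-beta at 500 pg/mL final, and were incubated 18 hours at 37 degrees C. Viability was read by CellTiter-Glo luminescence. Media-only wells were set as complete cell-killing and DMSO as no toxicity.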
DT40 TDP1 CPT – qHTS for Inhibitors of human tyrosyl-DNA phosphodiesterase 1 (TDP1): qHTS in cells in presence of CPT; AID 686979, 2013; actives 12% (n = 420,000); chicken DT40 Tdp1-/-;hTDP1 cells + 20 nM CPT, ATP luminescence, 48 h; Potency, µM (top dose mostly 46.2 µM), without a hit: at the highest dose activity change, negative = growth inhibition, actives largely listed as inhibitors; note: % is set by controls: 0 for no effect and ±100 for the full control effect; nearly all actives have a fitted effect of over 55% in size
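Chicken DT40 Tdp1-/- cells stably complemented with human TDP1 were seeded at 400 cells/well in medium containing 20 nM camptothecin, exposed to pin-transferred compounds, and grown at 37 °C for at least 48 hr. Viability was read as ATP luminescence.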
* = called active by the depositor; ? = inconclusive; . = no result given. Calls come from the whole dose curve; as a rule, active = well fitted curve in the direction sought with a large enough effect; inconclusive = small, poorly fitted or top-dose-only effect, or another doubt; inactive = no such curve, though single readings can be large; an effect the other way counts as inactive or inconclusive. Potency is the fitted concentration of half-maximal effect.

SMILES	HT1080-NT tox	HT1080 IDH1KD tx	TGFb SMAD3 inh	TDP1 cell noCPT	HepG2 tox	DT40 TDP1 CPT
CCN1CCN(S(=O)(=O)c2ccc(Cl)c(C(=O)Nc3ccc(C(=O)N(CC)CC)cc3)c2)CC1	27%	-11%	-18%	?	0%	15µM*
Cc1nn(-c2cc(C(F)(F)F)ccn2)c(=O)o1	7%	4%	0%	-4%	101%	2%
COCCOC(=O)c1c(N)n(Cc2ccc(OC)cc2)c2nc3ccccc3nc12	-17%	-11%	27%	21µM*	-1%	?
COC(=O)C1=C(c2ccc(-c3ccccc3)c(F)c2)C[C@@H]2CC[C@H]1N2C(=O)N1CCc2cc(OC)c(OC)cc2C1	-7%	-16%	-28%	?	-13%	?
CSc1ccccc1NC(=O)CN(C)CC(=O)c1[nH]c(C)c(C(C)=O)c1C	-3%	-8%	28%	15µM*	-28%	15µM*
O=C(c1cc2cc(Cl)ccc2[nH]1)N1CCC2(CC1)OCCO2	3%	-3%	-25%	?	-68%	18µM*
Cc1c2cnn(CC(=O)N3CCC4(CC3)OCCO4)c(=O)c2c(C)n1Cc1ccccc1	2%	3%	-15%	?	-2%	-7%
COc1ccc(NC(=O)CSc2nc(-c3cccs3)cc(C(F)(F)F)n2)cc1Cl	.	.	-4%	23µM*	3%	16µM*
CN(C(=O)Cc1ccc(Cl)c(Cl)c1)[C@H](CN1CCCC1)c1cccc(N=C=S)c1	.	.	.	13µM*	.	12µM*
CN1CSC(=S)N(C)C1	-4%	-5%	?	4.6µM*	-59%	6.5µM*
N#CC1c2ccccc2-n2nncc2CN1S(=O)(=O)c1ccccc1 (configuration not stated)	15%	12%	4%	-1%	-44%	-2%
Fc1ccc(Cn2nnnc2CN2CCC(n3nnc4cc(C(F)(F)F)ccc43)CC2)cc1	10%	-3%	-27%	?	-10%	18µM*
NC(N)=N/N=C/c1ccc(N(c2ccccc2)c2ccccc2)cc1	?	?	13µM*	18µM*	7.9µM*	16µM*
Cc1ccc(C=C2C(Cl)=C(Cl)C(Cl)=C2Cl)cc1	-20%	0%	-18%	5.2µM*	13%	3.3µM*
C[C@]12CCC3C(CC[C@H]4C[C@H](O)CC[C@]34C)[C@@H]1CC[C@@H]2C(=O)CO (some centres not stated)	.	.	.	-30%	.	-24%
Oc1ccc(Cl)cc1	-1%	1%	0%	-4%	-4%	-5%
Cc1cc(NC(=O)COC(=O)c2c(C)nn(Cc3ccccc3)c2C)no1	-2%	-2%	?	-18%	1%	?
Cc1ccc(-n2c(O)c(/C=N/N3CCCCCC3)c(=O)[nH]c2=O)cc1C	12%	1%	-5%	5%	-4%	12%
O=c1c2ccccc2nc(SCc2nc3ccccc3s2)n1Cc1ccco1	-7%	?	-7%	18µM*	-12%	13µM*
COc1cc2c(cc1OC)CN(c1ccc([N+](=O)[O-])c(C(F)(F)F)c1)CC2	?	?	-26%	21µM*	-31%	16µM*
C[N+]1([O-])CCC[C@@H]1c1cccnc1 (some centres not stated)	.	.	.	-19%	.	3%
O=C1NCCCCC1(Cl)Cl	-1%	1%	0%	5%	-9%	-4%
CC1=C2CC3C(CC=C4C[C@@H](O)CC[C@@]43C)[C@@H]2CC[C@]12O[C@@H]1C[C@H](C)CN[C@H]1[C@H]2C (some centres not stated)	.	.	.	-4%	.	12%
CCC(C)(C)NC(=O)Cn1c(-c2ccc(C)cc2)noc1=O	11%	2%	31%	-4%	72%	5%
CCCNC(=O)N1[C@H]2CC[C@@H]1C(C(=O)OC)=C(c1ccc(OC(F)(F)F)cc1)C2	-6%	2%	-14%	15µM*	-14%	?
SMILES	HT1080-NT tox	HT1080 IDH1KD tx	TGFb SMAD3 inh	TDP1 cell noCPT	HepG2 tox	DT40 TDP1 CPT
CC(=NCCO)c1c(O)n(C)c(=O)n(C)c1=O	8%	14%	10%	-1%	-1%	-8%
CC[C@@H](C)[C@H](C(CC(=O)N1CCCC1[C@@H](OC)[C@H](C)C(=O)N[C@H](Cc1ccccc1)c1nccs1)OC)N(C)C(=O)[C@H](NC(=O)[C@@H](C(C)C)N(C)C)C(C)C (some centres not stated)	0.26µM*	?	-62%	-109%	-22%	-101%
COc1ccc(CCNCc2ccc(C)s2)cc1OC	-2%	-3%	1%	-15%	-24%	1%
Cc1ccccc1C1=NCC(=S)Nc2ccc(Cl)cc21	8%	-2%	7%	?	-12%	?
O=C(O)/C=C/C(=O)O	0%	11%	24%	1%	1%	0%
COc1cc(C2c3cc4c(c(O)c3CC3COC(=O)C32)OCO4)cc(OC)c1OC (configuration not stated)	0.0052µM*	?	-59%	0.12µM*	-20%	0.092µM*
O=c1[nH]c(=O)n(Cc2ccco2)c(O)c1C=NCc1cccs1	-6%	6%	?	-14%	-9%	2%
CC(Cc1ccccc1)NCC(=O)Nc1cc(N(C)C)nc2ccccc12 (configuration not stated)	?	23µM*	-19%	?	8%	?
Cc1ccc(-n2cc(CNC(C)Cc3cnccn3)c(-c3cccc(C)c3)n2)cc1 (configuration not stated)	?	?	?	12µM*	-33%	13µM*
